Consider nine molecules from PubChem BioAssay (Tox21).

Values joined by “and” are separate entries in the source; they are usually repeats but may differ in a detail not shown here. Equal values may be shown once. Results filed as inconclusive are left out. Where a structure was tested more than once in an assay, its records may differ in their call. Active and inactive are the calls of the source. Unless noted, calls come from the whole dose curve; as a rule, active = well fitted curve in the direction sought with a large enough effect in the repeat runs; inconclusive = weak or mixed curves; inactive = no such curve, though single readings can be large; an effect the other way counts as inactive or inconclusive.

A short description of assay [1]: qHTS assay to identify small molecule antagonists of the sonic hedgehog signaling (Shh) pathway (AID 1259369; calls by dose curve; note: nearly all actives have a fitted effect of over 45% in size; note: potency is the fitted concentration of half-maximal effect). In outline:
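Screening used 3T3Gli1-Luc cells at 2,000 per well, compounds delivered in DMSO, and conditioned medium as agonist stimulus; plates incubated 24hr at 37 C and 5% CO2 before a 30min luciferase step.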
Background: Quantitative high-throughput screening tests each substance at several concentrations.

Assay [2] can be described thus: qHTS assay to identify small molecule agonists of the androgen receptor (AR) signaling pathway in the presence of an antagonist - cell viability counter screen (AID 1259379).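 Note: MDA-kb2 human breast cancer cells carrying an MMTV luciferase reporter; series mostly up to about 92 µM; nearly all actives have a fitted effect of over 25% in size.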 In outline: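 In MDA-kb2 cells (human breast carcinoma, MMTV-luciferase), compounds at 15 concentrations plus 3.0uM nilutamide; 16 hr, 37C, 0% CO2; CellTiter-Fluor fluorescence read for viability.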

The nature of assay [3]: qHTS assay to identify small molecule agonists of the estrogen receptor beta (ER-beta) signaling pathway - cell viability counter screen (AID 1259380). Note: nearly all actives have a fitted effect of over 30% in size. In outline: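 Viability of ER-beta-UAS-bla HEK293T cells was determined by CellTiter-Glo luminescence following 16 hr treatment with test compounds at 37C.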
Assay [4] can be described thus: qHTS assay to identify small molecule antagonists of the estrogen receptor beta (ER-beta) signaling pathway - cell viability counter screen (AID 1259382). Note: series mostly up to about 92 µM; nearly all actives have a fitted effect of over 55% in size. In outline: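 Tox21 10K library tested in qHTS format on ER-beta-bla HEK293T cells stimulated with 1nM E2; 16 hr treatment at 37C. Same-well CellTiter-Glo luminescence served as the cell viability measure.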
In assay [5] the target is Estrogen receptor (Homo sapiens) (UniProt P03372). Description: qHTS assay to identify small molecule agonists of the estrogen receptor alpha (ER-alpha) signaling pathway in the presence of an antagonist (AID 1259383; calls by dose curve; note: top concentration of the series differs between compounds; nearly all actives have a fitted effect of over 15% in size). In outline:
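In VM7Luc4E2 cells, 4,000 per well, compounds at 15 concentrations were co-incubated 22hr at 37C with 10.0nM final ICI-182,780. Luminescence from the stably transfected 4×ERE-luciferase reporter was recorded 30min after ONE-Glo addition.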

A short description of assay [6]: qHTS assay to identify small molecule agonists of the estrogen receptor alpha (ER-alpha) signaling pathway in the presence of an antagonist - cell viability counter screen (AID 1259386).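 Note: series mostly up to about 92 µM; cells exposed to compounds for 22 h at 37 °C before the viability read; nearly all actives have a fitted effect of over 30% in size.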 In outline:
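Fluorescent CellTiter-Fluor viability signal from VM7Luc4E2 cells, with the reagent added during the final hour of a 22hr compound exposure at 37C in the presence of 10.0nM ICI-182,780.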

A short description of assay [7]: qHTS assay to identify small molecule antagonists of the progesterone receptor (PR) signaling pathway - cell viability counter screen (AID 1346798). Note: series mostly up to about 92 µM; nearly all actives have a fitted effect of over 50% in size. In outline: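 Cytotoxicity read as CellTiter-Glo luminescence (30 min, room temperature) in the same wells as the beta-lactamase readout. HEK293T PR-UAS-bla cells in charcoal-stripped 2% FBS received compound and R5020, then 16 h at 37C, 5% CO2.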

Assay [8] is described as follows: qHTS assay to identify small molecule agonists of the progesterone receptor (PR) signaling pathway - cell viability counter screen (AID 1346799; calls by dose curve; note: nearly all actives have a fitted effect of over 45% in size). In outline: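 Cytotoxicity measured by CellTiter-Glo luminescence (30 min, RT) in the same wells as the PR beta-lactamase agonist read. Those HEK293T cells had 16 h compound treatment at 37 C in 2% charcoal-stripped FBS medium.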

Assay [9] can be described thus: qHTS assay to identify small molecule antagonists of the TGF-beta/Smad signaling pathway - cell viability counter screen (AID 1346824). Note: nearly all actives have a fitted effect of over 50% in size. In outline:
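SBE-bla HEK 293T cells were plated overnight at 37 C, then given compounds in DMSO plus TGF-beta1 (added as 0.25 ng/mL solution) for 5 hr. After the bla read, CellTiter-Glo was added to the same wells and luminescence read after 30 min at room temperature.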

Assay [10] in a line: qHTS assay to identify small molecule agonists of the TGF-beta/Smad signaling pathway - cell viability counter screen (AID 1346829). Note: top concentration of the series differs between compounds; nearly all actives have a fitted effect of over 45% in size. In outline:
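After overnight seating at 37 C and 5% CO2, reporter cells got compounds for 5 hr and FRET substrate for 2 hr; cell viability then came from CellTiter-Glo luminescence.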

A short description of assay [11]: qHTS assay to identify small molecule agonists of the TGF-beta/Smad signaling pathway (AID 1346859; active = well fitted activation curve with a large enough effect in the signal ratio in the repeat runs, not every such curve was filed as active; the % refers to the signal ratio; note: series mostly up to about 77 µM). In outline: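 Fluorescence (ex 405 nm; em 460 and 530 nm) was read 2 h after LiveBLAzer FRET substrate at RT. The preceding compound treatment of overnight-plated SBE-bla HEK293T cells lasted 5 h at 37 C.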
The target of assay [12] is Thyrotropin-releasing hormone receptor (Homo sapiens) (UniProt P34981). Description: qHTS assay to identify small molecule antagonists of the thyrotropin-releasing hormone receptor (TRHR) signaling pathway (AID 1346877; active = well fitted inhibition curve with a large enough effect in the repeat runs, not every such curve was filed as active; note: series mostly up to about 51 µM). In outline: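 In this cell-based calcium flux format, HEK293 cells expressing TRHR received test compound for 5 min before the agonist TRH (1 nM final). Dye loading lasted 2 h at 37 °C.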
Chain of Thyrotropin-releasing hormone receptor (Homo sapiens) (P34981 whole entry, looked up): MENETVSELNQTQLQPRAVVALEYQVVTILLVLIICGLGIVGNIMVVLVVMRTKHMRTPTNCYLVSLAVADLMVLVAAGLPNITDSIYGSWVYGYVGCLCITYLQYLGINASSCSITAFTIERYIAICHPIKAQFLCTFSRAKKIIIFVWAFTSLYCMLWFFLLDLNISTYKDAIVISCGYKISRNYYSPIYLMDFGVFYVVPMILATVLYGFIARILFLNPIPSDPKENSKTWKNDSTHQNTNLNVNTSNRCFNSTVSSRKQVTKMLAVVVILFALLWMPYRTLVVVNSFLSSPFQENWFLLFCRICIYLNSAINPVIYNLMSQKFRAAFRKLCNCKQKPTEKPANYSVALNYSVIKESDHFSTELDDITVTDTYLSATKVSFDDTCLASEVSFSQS

Assay [13] has the same target. As to the kind of experiment: qHTS assay to identify small molecule agonists of the thyrotropin-releasing hormone receptor (TRHR) signaling pathway (AID 1346891; calls by dose curve; note: series mostly up to about 58 µM). In outline:
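Agonist-mode intracellular calcium readout: kinetic fluorescence over 3 min at 1 s intervals after compound addition to TRHR-HEK293 cells (18 h seeded, 2 h dye-loaded at 37 C). Fifteen concentrations, triplicates.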

The target in assay [14] is Estrogen receptor beta (Homo sapiens) (UniProt Q92731). As to the kind of experiment: qHTS assay to identify small molecule agonists of the estrogen receptor beta (ER-beta) signaling pathway (AID 1259377; active = well fitted activation curve with a large enough effect in the signal ratio in the repeat runs, not every such curve was filed as active; the % refers to the signal ratio). In outline: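 Ratiometric beta-lactamase FRET read-out came after 2 h substrate loading at room temperature. It followed 16 h compound treatment at 37C of GripTite HEK293T cells carrying a UAS-bla reporter, plated in 2% charcoal-stripped FBS medium.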
Chain of Estrogen receptor beta (Homo sapiens) (Q92731 whole entry, looked up): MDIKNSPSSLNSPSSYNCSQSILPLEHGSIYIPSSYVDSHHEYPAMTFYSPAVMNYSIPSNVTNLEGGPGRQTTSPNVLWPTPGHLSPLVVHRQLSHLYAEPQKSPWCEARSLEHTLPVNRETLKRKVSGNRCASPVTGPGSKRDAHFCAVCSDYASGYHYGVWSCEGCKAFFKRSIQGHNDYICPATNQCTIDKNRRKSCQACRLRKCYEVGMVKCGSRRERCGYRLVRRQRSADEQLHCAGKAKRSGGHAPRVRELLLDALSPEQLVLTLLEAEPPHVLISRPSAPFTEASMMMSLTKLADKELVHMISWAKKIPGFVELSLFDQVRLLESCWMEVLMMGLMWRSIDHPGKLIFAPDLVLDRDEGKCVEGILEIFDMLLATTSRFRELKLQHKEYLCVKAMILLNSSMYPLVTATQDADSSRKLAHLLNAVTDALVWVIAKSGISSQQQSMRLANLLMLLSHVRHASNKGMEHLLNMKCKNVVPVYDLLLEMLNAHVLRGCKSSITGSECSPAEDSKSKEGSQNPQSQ

Assay [15] has the same target. Description: qHTS assay to identify small molecule antagonists of the estrogen receptor beta (ER-beta) signaling pathway (AID 1259378; active = well fitted inhibition curve with a large enough effect in the signal ratio in the repeat runs, not every such curve was filed as active; the % refers to the signal ratio). In outline:
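ER-beta-UAS-bla HEK293T (GripTite) cells in 2% charcoal-stripped FBS medium were preincubated 6 hr at 37C, dosed with compound, then stimulated with 1 nM E2 (final) for 16 hr; beta-lactamase reporter read by B/G FRET fluorescence after 2 hr substrate loading.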

Assay [16] is described as follows: qHTS assay to identify small molecule agonists or antagonists of the thyroid stimulating hormone receptor (TSHR) signaling pathway - wild type cell line counter screen (AID 1259384; calls by dose curve). In outline:
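Wild-type HEK293 cells were plated 18 h at 37 C/5% CO2, pin-dosed with compound plus Ro20-1724 medium, held 30 min at room temperature, then given cAMP-d2 and anti-cAMP-cryptate; fluorescence was read after 1 h. Fifteen concentrations, triplicate.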

In assay [17] the target is Thyrotropin receptor (Homo sapiens) (UniProt P16473). As to the kind of experiment: qHTS assay to identify small molecule antagonists of the thyroid stimulating hormone receptor (TSHR) signaling pathway (AID 1259385; calls by dose curve; note: nearly all actives have a fitted effect of over 20% in size). In outline: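 TSHR-HEK293 cells were plated and held 18 h at 37C/5% CO2, then given compound plus Ro20-1724 and stimulated with TSH at 1.5 ng/mL final. After 30 min at room temperature, cAMP was detected with cAMP-d2/anti-cAMP-cryptate (1 h) by fluorescence.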
Chain of Thyrotropin receptor (Homo sapiens) (P16473 whole entry, looked up): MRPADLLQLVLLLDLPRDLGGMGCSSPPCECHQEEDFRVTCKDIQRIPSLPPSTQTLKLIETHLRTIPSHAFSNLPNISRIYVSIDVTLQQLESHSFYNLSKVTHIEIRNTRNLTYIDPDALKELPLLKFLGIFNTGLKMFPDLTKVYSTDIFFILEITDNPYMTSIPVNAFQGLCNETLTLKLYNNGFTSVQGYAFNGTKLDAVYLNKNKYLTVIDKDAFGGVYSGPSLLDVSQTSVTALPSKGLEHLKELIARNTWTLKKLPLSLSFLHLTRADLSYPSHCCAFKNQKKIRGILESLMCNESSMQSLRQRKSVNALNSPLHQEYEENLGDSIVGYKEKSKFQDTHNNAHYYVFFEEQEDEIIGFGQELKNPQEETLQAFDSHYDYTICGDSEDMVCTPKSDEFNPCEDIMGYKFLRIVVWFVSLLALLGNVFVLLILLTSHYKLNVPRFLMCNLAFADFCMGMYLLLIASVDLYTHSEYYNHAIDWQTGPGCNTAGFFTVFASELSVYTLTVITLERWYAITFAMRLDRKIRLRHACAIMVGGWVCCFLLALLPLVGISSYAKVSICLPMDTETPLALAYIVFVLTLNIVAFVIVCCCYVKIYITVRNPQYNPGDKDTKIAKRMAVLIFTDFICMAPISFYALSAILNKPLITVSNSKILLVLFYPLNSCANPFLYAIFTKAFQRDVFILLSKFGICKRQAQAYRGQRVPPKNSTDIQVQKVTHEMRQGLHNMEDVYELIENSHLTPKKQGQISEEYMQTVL

In assay [18] the target is Progesterone receptor (Homo sapiens) (UniProt P06401). Description: qHTS assay to identify small molecule agonists of the progesterone receptor (PR) signaling pathway (AID 1346784; calls by dose curve; note: nearly all actives have a fitted effect of over 30% in size). In outline:
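Agonist qHTS: compounds pinned onto 3,000 PR-UAS-bla HEK 293T cells per well in charcoal-stripped serum medium, 16hr at 37C, then beta-lactamase activity measured by LiveBLAzer FRET fluorescence after 2 hours at room temperature.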

Assay [19] has the same target. Description: qHTS assay to identify small molecule antagonists of the progesterone receptor (PR) signaling pathway (AID 1346795; active = well fitted inhibition curve with a large enough effect in the signal ratio in the repeat runs, not every such curve was filed as active; the % refers to the signal ratio). In outline: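 Antagonist mode with agonist R5020 at 1 nM final and 16 hr incubation at 37C. Reporter was beta-lactamase driven by UAS in HEK293T (PR-UAS-bla), 2% charcoal-stripped serum; signal from LiveBLAzer FRET substrate, 2 hr at room temperature.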

For assay [20], the target named is Androgen receptor (Homo sapiens) (UniProt P10275). As to the kind of experiment: qHTS assay to identify small molecule agonists of the androgen receptor (AR) signaling pathway in the presence of an antagonist (AID 1259381; calls by dose curve; note: nearly all actives have a fitted effect of over 15% in size). In outline:
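Here, 15-concentration compound series were pin-transferred onto MDA-kb2 MMTV-luciferase cells already dosed with nilutamide (3.0uM final). After 16hr at 37C, ONE-Glo was added and luminescence read 30min later at room temperature.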

Chain of Progesterone receptor (Homo sapiens) (P06401 whole entry, looked up): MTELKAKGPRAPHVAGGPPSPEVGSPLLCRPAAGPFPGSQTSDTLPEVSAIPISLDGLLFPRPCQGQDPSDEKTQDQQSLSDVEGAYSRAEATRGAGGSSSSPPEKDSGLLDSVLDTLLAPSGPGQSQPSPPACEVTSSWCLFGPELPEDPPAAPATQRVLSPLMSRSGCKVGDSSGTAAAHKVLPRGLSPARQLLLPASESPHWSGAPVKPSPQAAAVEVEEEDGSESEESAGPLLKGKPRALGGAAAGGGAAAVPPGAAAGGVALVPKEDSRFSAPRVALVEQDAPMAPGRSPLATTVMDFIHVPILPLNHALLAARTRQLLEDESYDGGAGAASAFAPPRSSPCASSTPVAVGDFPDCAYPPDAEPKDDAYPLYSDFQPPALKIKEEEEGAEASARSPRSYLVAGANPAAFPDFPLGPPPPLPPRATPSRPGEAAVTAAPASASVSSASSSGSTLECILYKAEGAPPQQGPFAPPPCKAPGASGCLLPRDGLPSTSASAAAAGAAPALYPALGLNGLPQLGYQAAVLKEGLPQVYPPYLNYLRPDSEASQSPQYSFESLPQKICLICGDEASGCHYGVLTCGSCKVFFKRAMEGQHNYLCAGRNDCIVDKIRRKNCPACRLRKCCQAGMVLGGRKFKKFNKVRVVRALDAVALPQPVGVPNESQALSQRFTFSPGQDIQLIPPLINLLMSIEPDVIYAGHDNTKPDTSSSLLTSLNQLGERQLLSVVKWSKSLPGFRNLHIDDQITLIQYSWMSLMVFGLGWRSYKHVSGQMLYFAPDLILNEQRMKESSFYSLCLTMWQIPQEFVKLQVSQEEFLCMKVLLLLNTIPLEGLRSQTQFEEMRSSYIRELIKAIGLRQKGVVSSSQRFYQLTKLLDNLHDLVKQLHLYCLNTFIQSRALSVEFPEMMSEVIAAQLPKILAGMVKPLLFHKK
Chain of Androgen receptor (Homo sapiens) (P10275 whole entry, looked up): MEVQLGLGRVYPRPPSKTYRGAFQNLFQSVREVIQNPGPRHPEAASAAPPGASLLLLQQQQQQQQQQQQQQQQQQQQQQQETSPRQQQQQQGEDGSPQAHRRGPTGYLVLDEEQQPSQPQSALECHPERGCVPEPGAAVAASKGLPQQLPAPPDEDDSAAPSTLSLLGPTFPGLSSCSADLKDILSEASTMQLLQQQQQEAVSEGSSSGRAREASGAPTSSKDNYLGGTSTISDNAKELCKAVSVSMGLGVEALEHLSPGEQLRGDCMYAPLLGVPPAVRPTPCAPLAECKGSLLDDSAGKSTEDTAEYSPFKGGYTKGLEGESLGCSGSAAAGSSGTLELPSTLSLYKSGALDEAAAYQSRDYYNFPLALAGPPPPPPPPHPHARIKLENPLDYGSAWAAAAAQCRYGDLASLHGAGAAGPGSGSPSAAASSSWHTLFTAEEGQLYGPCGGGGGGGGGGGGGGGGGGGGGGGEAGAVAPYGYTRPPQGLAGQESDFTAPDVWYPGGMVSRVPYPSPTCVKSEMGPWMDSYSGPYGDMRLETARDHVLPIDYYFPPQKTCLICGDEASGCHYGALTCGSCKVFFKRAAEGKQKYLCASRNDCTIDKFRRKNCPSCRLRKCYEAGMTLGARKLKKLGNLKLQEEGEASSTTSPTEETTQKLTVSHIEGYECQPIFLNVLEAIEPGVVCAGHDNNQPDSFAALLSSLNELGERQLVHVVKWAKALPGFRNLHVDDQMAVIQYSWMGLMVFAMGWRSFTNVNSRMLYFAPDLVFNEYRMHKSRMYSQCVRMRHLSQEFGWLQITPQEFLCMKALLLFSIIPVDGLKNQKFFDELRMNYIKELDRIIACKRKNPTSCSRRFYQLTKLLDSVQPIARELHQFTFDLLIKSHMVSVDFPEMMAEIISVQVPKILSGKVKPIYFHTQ
Chain of Estrogen receptor (Homo sapiens) (P03372 whole entry, looked up): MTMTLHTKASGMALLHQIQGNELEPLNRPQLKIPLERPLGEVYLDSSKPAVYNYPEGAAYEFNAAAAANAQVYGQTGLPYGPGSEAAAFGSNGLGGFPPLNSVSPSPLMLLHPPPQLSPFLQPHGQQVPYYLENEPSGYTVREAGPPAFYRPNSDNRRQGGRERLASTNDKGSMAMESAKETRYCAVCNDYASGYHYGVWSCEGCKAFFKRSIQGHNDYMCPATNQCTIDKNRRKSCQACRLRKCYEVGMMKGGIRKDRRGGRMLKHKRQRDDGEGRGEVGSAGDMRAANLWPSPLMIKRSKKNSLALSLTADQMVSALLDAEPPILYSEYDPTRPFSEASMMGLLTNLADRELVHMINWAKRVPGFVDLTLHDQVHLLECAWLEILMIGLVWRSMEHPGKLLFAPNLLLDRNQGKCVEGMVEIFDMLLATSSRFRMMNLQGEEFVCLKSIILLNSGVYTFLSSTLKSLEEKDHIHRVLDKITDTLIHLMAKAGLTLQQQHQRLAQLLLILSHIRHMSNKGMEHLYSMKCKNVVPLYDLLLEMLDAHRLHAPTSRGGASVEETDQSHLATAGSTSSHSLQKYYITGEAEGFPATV

For `O=C(O)CS`, the Potency entry in assay [1] was “inactive and 30.9 µM (active)”. Moreover, the Potency entry in assay [2], in [3], in assay [4], in assay [5], in [6] and in assay [7] was “inactive” throughout. Further, the Potency entry in [8] and in assay [10] was “inactive” throughout. Further, the molecule was called inactive in assay [9], in [11], in assay [12] and in [13].
As for `CCCNC(=O)NS(=O)(=O)c1ccc(Cl)cc1`, the outcome in assay [14], in [16], in assay [17], in [19], in assay [9] and in [11] was inactive. Also, the Potency entry in [15], in [2], in [3], in assay [4], in assay [5] and in [6] was “inactive” each time. Besides, the Potency entry in [18], in assay [7], in assay [8] and in assay [10] was “inactive” throughout.
As to `Nc1ccc(C(=O)O)cc1`, the Potency result in assay [1], in assay [15], in assay [2], in assay [5], in [6] and in assay [18] was “inactive” each time. Also, the Potency entry in [7], in [8] and in assay [10] was “inactive” throughout. Also, the outcome in assay [14], in [16], in assay [17], in [19], in assay [9] and in [11] was inactive.
`CCCCC(CC)COC(=O)/C=C/c1ccc(OC)cc1` (centres undefined): the Potency entry in assay [2], in assay [20], in assay [5], in assay [6], in assay [18] and in assay [7] was “inactive” in each case. The Potency result in [8] and in [10] was “inactive” each time. The result in assay [16], in assay [17], in assay [9], in [11], in assay [12] and in [13] was inactive.
Take `CCOc1ccc(NC(=O)CC(C)O)cc1` (centres undefined): the Potency entry in [2], in [3], in [6], in [18], in [7] and in assay [8] was “inactive” in each case. In [10], the Potency result is “inactive”. Moreover, the call in assay [16], in [17], in assay [19], in assay [9], in assay [11] and in [12] was inactive. Moreover, the molecule was called inactive in assay [13].
As for `O=C(O)CCCCCCCC(=O)O`, the result in assay [14], in assay [16], in [17], in [19], in assay [9] and in [11] was inactive. The molecule was classed as inactive in assay [12] and in assay [13]. In addition, the Potency result in assay [15], in assay [2], in assay [6], in [18], in [7] and in assay [8] was “inactive” each time. Moreover, the Potency entry in assay [10] is “inactive”.
Regarding `CC(C)[C@@H]1CC[C@@H](C)C[C@H]1O`, the molecule was called inactive in assay [14], in assay [16], in [17], in assay [19], in assay [9] and in assay [11]. Besides, the outcome in [12] and in assay [13] was inactive. The Potency entry in assay [15], in assay [2], in assay [20], in assay [6], in assay [18] and in assay [7] was “inactive” in each case. The Potency result in assay [8] and in [10] was “inactive” each time.
In the case of `Nc1ccn([C@H]2CC[C@@H](CO)O2)c(=O)n1`, the result in assay [14], in assay [16], in assay [17], in [9], in assay [11] and in assay [12] was inactive. Also, the molecule was classed as inactive in assay [13]. Further, the Potency entry in assay [15], in [2], in [5], in assay [6], in [7] and in assay [8] was “inactive” throughout. For the same molecule, the Potency entry in assay [10] is “inactive”.
Take `O=S(=O)(O)c1ccc2cc(O)ccc2c1`: the Potency entry in [2], in assay [4], in [6], in assay [18], in assay [7] and in assay [8] was “inactive” throughout. Besides, the Potency result in [10] is “inactive”. The result in assay [19], in assay [9], in assay [11], in assay [12] and in [13] was inactive.
